ERG-DNA inh – ERG Ets/DNA interaction inhibition | P11308 | fluorescence polarization, His-ERG Ets domain / labelled DNA | Potency, µM (highest dose often 76.9 µM), for inactives: at the top dose FP activity, negative = inhibition, most hits filed as inhibitors | 370,000 compounds, 0.028% hits | AID 624246; active means well fitted inhibition curve with a large enough effect in the polarisation, with a control signal flat; inconclusive means small, poorly fitted or top-dose-only effect, or effect the other way, or a change in a side signal; inactive means no such curve, though single readings can be large or run the other way; the % refers to the polarisation;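 further: polarization taken with two DNA probes labelled with fluorescein and Texas red; potency means the concentration at half of the fitted maximal effect; % of control where 0% means no effect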
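His-tagged ERG Ets domain (1 uM in the protein solution; 300mM KCl, 50mM Tris-HCl, 1mM EDTA, 1mM DTT, pH 7.5) received compound, then a probe mix of 5 nM fluorescein-DNA and 100nM Texas-615-DNA. Fluorescence polarization was read for both dyes.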
CXXC DNA block – inhibitors of human MLL CXXC domain-DNA interaction. Q03164. MLL-CXXC / FITC-HOXA9 DNA fluorescence polarization. Potency, µM (series often up to 115 µM), for the others: at the top dose activity change, negative = inhibition, most hits filed as inhibitors. 290,000 compounds, 0.037% hits; active means well fitted inhibition curve with a large enough effect in the polarisation, with a control signal flat, not every such curve was filed as active; inconclusive means small, poorly fitted or top-dose-only effect, or effect the other way, or a change in a side signal; inactive means no such curve, though single readings can be large or run the other way; the % refers to the polarisation; further: potency means the concentration at half of the fitted maximal effect
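Fluorescence polarization: 7 uM MLL-CXXC (stock) preincubated 5 min with compounds, then 50 nM fluorescein-HOX-A9 DNA (stock) added; 30 min ambient. Buffer 50 mM Tris-HCl pH 7.5, 50 mM NaCl, 1 mM DTT, 0.05% BSA.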
Menin-MLL TR inh – displaces Texas Red mutant MLL peptide from human menin. Menin + Texas Red MLL mutant peptide, fluorescence polarization. Potency, µM (series often up to 61.6 µM), without a hit: at the highest dose FP activity change, negative = inhibition, most hits filed as inhibitors. 270,000 compounds, 0.23% hits. AID 1768; active means well fitted inhibition curve with a large enough effect in the polarisation, with a control signal flat, not every such curve was filed as active; inconclusive means small, poorly fitted or top-dose-only effect, or effect the other way, or a change in a side signal; inactive means no such curve, though single readings can be large or run the other way; the % refers to the polarisation; further: potency means the concentration at half of the fitted maximal effect; % of control where 0% means no effect
Menin MLL FP FL – menin-MLL binding inhibition, fluorescein peptide | Fluorescence polarization, fluorescein-MLL peptide displacement from menin | FP activity change, % at 61.4 µM | 290,000 tested, under 10 active | AID 1766; active means well fitted curve in the direction sought with a large enough effect in the polarisation, not every such curve was filed as active; inconclusive means small, poorly fitted or top-dose-only effect, or effect the other way, or a change in a side signal; inactive means no such curve, though single readings can be large or run the other way; the % refers to the polarisation; further: % of control where 0% means no effect
RGS4 inh – inhibitors of human regulator of G protein signaling 4; Transcreener GDP fluorescence polarization, RGS4-accelerated GTP hydrolysis; Potency, µM (top dose mostly 114 µM), for the others: top-dose activity change, negative = inhibition, most hits filed as inhibitors; 390,000 compounds, 0.039% hits; P49798; further: potency means the concentration at half of the fitted maximal effect; on the % scale 0 is the no-effect control and ±100 the full control effect; nearly all actives have a fitted effect of over 75% in size
Target sequence (P49798 whole entry, looked up): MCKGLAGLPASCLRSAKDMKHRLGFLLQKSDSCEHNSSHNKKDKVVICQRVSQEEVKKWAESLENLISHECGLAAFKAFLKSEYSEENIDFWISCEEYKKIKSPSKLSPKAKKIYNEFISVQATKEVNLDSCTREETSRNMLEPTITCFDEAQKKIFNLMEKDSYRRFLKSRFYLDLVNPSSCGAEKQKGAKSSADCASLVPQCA
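MLSMR compounds (23 nl, pin-transferred) preincubated 10 min at room temperature with a 500nM (2x) first reagent, then RGS4 at 900nM (2x) plus Transcreener GDP mix added; fluorescence polarization (620/688 nm) read before and after 90 min at 30 °C.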
TSG101-PTAP inh – blocks PTAP/TSG101 interaction to inhibit HIV-1 budding | Q99816 | Fluorescence polarization, FITC-PTAP peptide / Tsg101 binding | Potency, µM (top dose mostly 115 µM), for inactives: at the top dose activity change, negative = inhibition, usual class: inhibitors | 340,000 tested, under 10 active; active means well fitted inhibition curve with a large enough effect in the main read-out, with a control signal flat, not every such curve was filed as active; inconclusive means small, poorly fitted or top-dose-only effect, or effect the other way, or a change in a side signal; inactive means no such curve, though single readings can be large or run the other way; further: potency means the concentration at half of the fitted maximal effect; % of control where 0% means no effect
Target sequence (Q99816 whole entry, looked up): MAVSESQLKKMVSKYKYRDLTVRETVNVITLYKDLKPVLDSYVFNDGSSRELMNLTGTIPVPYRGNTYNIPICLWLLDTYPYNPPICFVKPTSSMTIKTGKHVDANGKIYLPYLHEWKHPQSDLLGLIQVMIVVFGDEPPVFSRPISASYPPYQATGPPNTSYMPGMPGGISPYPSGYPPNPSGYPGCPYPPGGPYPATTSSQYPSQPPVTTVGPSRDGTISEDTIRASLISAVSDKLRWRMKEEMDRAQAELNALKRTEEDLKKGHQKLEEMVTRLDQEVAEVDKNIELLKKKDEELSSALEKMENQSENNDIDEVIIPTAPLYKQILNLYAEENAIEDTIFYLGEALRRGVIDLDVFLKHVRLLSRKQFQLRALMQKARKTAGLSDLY
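Steps: Tsg101 binding domain dispensed (10 uM final), compounds pinned in DMSO, FITC-labeled PTAP-motif peptide added (50 nM final); after 20 min binding at room temperature, polarization measured.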
MLL CXXC Fl – inhibitors of human MLL CXXC domain-DNA interaction. shares compounds with CXXC DNA block. MLL CXXC-DNA binding, fluorescein FP. Potency, µM (highest dose often 345 µM), inactives show at the highest dose activity change, negative = inhibition, usual class: inhibitors. 200 compounds, 70% hits. AID 624160; further: potency means the concentration at half of the fitted maximal effect; nearly all actives have a fitted effect of over 80% in size
MLL CXXC TxRed – inhibitors of human MLL CXXC domain-DNA interaction, Texas Red format. shares compounds with CXXC DNA block. MLL CXXC-DNA binding, Texas Red fluorescence polarization. Potency, µM (titrated, usually from 345 µM), for the others: at the highest dose activity change, negative = inhibition, hits mostly inhibitors. 200 compounds, 40% hits; further: potency means the concentration at half of the fitted maximal effect; on the % scale 0 is the no-effect control and ±100 the full control effect; nearly all actives have a fitted effect of over 75% in size
MLL CXXC TRF – inhibitors of human MLL CXXC domain-DNA interaction, HTRF format | Potency, µM (top dose mostly 172 µM), for the others: top-dose activity change, negative = inhibition, most hits filed as inhibitors | shares compounds with CXXC DNA block | 210 compounds, 30% hits | MLL CXXC-DNA binding, HTRF, biochemical; further: on the % scale 0 is the no-effect control and ±100 the full control effect; nearly all actives have a fitted effect of over 80% in size
An asterisk follows results filed as active; i = inactive; ? = inconclusive; . = not tested or not shown; [ ] = dose if it differs, or a comment. This excerpt belongs to a sample that is enriched for hits. Unless noted, the call rests on the fitted dose curve; in most records, active means well fitted inhibition curve with a large enough effect; inconclusive means small, poorly fitted or top-dose-only effect; inactive means no such curve, though single readings can be large or run the other way.

SMILES	ERG-DNA inh	CXXC DNA block	Menin-MLL TR inh	Menin MLL FP FL	RGS4 inh	TSG101-PTAP inh	MLL CXXC Fl	MLL CXXC TxRed	MLL CXXC TRF
C[n+]1c2cc(N)ccc2cc2ccc(N)cc21	35.5µM*	?	-8.7%	?	-7.1%	?	0.633µM*	142µM*	96.8µM*
Cc1c(Cl)cccc1N1C(=O)NC(=O)/C(=C\c2cc(C)n(-c3cccc(C(=O)O)c3C)c2C)C1=O	-3.5%	?	31.9%	13.1	-12.4%	-8.0%	7.11µM*	71.1µM*	-8.8%
COc1ccc2c(c1OC)C(=O)OC2c1c(O)n(Cc2ccc(F)cc2)c(=O)[nH]c1=O (centres undefined)	-5.3%	12.6µM*	49.7%	8.0	-38.4%	-2.8%	25.2µM*	113µM*	96.8µM*
C=C(C)[C@H]1CN[C@H](C(=O)O)[C@@H]1CC(=O)O	.	.	-4.3%[24.8 µM]	?	i	.	.	.	.
Cc1cc(/C=C2\C(=O)NC(=O)N(Cc3ccccc3Cl)C2=O)c(C)n1-c1ccc(C(=O)O)cc1	7.9%	?	?	18.1	-22.9%	0.7%	14.2µM*	50.3µM*	?
COc1ccc2cc1Oc1ccc(cc1)CC1c3cc(c(OC)cc3CCN1C)Oc1c(OC)c(OC)cc3c1C(C2)N(C)CC3 (centres undefined)	.	.	?	1.4	.	.	.	.	.
Cc1cc(/C=C2\C(=O)NC(=O)N(Cc3ccco3)C2=O)c(C)n1-c1ccc(C(=O)O)cc1	12.1%	28.2µM*	.	12.6	-34.3%	-3.6%	1.42µM*	142µM*	-13.6%
CC(=O)OC1CC[C@@]2(C)C(=CC[C@H]3[C@@H]4CC[C@H](C(C)=O)[C@@]4(C)CC[C@@H]32)C1 (some centres undefined)	.	.	-11.8%	?	.	.	.	.	.
O=C1C=CC(=O)C(Cl)=C1	.	.	?	-2.3	.	.	.	.	.
O=c1[nH]c(=O)n(Cc2ccc(F)cc2)c(O)c1C=NCc1cccnc1	1.4%	2.3%	2.9%	-0.9	-1.9%	-3.4%	.	.	.
COc1ccc(C(O)P(=O)(OCC(C)C)c2ccc(N(C)C)cc2)c(OC)c1 (centres undefined)	0.6%	10.5%	?	0.3	24.4%	-5.3%	.	.	.
Cc1cc(/C=C2\C(=O)NC(=O)N(c3cccc(F)c3)C2=O)c(C)n1-c1ccc(C(=O)O)c(Cl)c1	19.5%	12.6µM*	23.3%	?	-32.5%	0.9%	12.0%	89.5µM*	-7.0%
O=C1c2ccccc2C(=O)C1C(=O)C(c1ccccc1)c1ccccc1	.	-10.6%	?	-0.4	.	.	.	.	.
Cc1cc(/C=C2/C(=O)NC(=O)N(c3ccccc3)C2=O)c(C)n1-c1ccc(F)cc1	-1.3%	.	.	.	-26.7%	-2.0%	.	.	.
Nc1ccc2ccccc2c1	-5.3%	.	.	.	?	-1.7%	.	.	.
COc1cc2c(cc1/C=C/[N+](=O)[O-])OCO2	13.3%	-2.9%	-6.0%	4.5	?	1.8%	.	.	.
Cc1ccc(N2C(=O)NC(=O)/C(=C\c3cc(C)n(-c4cc(C(=O)O)cc(C(=O)O)c4)c3C)C2=O)cc1	-4.6%	8.91µM*	-6.8%	3.0	-2.3%	-0.6%	35.6µM*	40µM*	122µM*
O=C1NC(=O)C(=Cc2cn(CCOc3ccc4c(c3)OCO4)c3ccccc23)C(=O)N1	-2.6%	35.5µM*	-10.8%	?	-2.5%	?	159µM*	?	-9.6%
CC1=C2C(=CO[C@H](C)[C@H]2C)C(=O)C(C(=O)O)=C1O	.	.	-13.6%	1.4	.	.	.	.	.
O=C(O)CCC(=O)NCCC1=c2ccccc2=N/C1=C\c1c(O)n(Cc2ccc(F)cc2)c(=S)[nH]c1=O	10.5%	20µM*	.	21.8	?	-3.7%	22.5µM*	56.5µM*	15.3µM*
CN1C(=O)C(c2ccc([N+](=O)[O-])cc2[N+](=O)[O-])C(=O)N(C)C1=O	-6.8%	39.8µM*	40.4%	3.8	-6.1%	2.7%	?	?	39.6%
Cc1cc(/C=C2\C(=O)NC(=O)N(c3ccc(F)cc3)C2=O)c(C)n1-c1ccc(C(=O)O)cc1	7.4%	?	7.1%	?	-34.5%	-0.5%	35.6µM*	100µM*	-11.9%
